The values below come from PubChem BioAssay (NCI).

The structures appear in SMILES notation. The panel holds about 79,000 compounds, 15% with a hit somewhere; the sample as a whole holds those more often. Unmarked numbers belong to inactive results. Active and inactive are the calls of the source. Cut-off read from the data, not from the text of the source: active = growth inhibition above about 70%; inactive = the rest.

Assay [1] in a line: NCI Yeast Anticancer Drug Screen. Data for the rad50 strain (AID 155).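 Note: 0% = growth of vehicle-only cultures of the same strain.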 Particulars: S. cerevisiae rad50 strain growth inhibition, hits give high values. The procedure, abridged: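 Vehicle-treated cultures provide the reference for the growth inhibition reported for compound-exposed, repair-deficient yeast.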
Assay [2] can be described thus: NCI Yeast Anticancer Drug Screen. Data for the mec2-1 strain (AID 157). Particulars: S. cerevisiae mec2-1 strain, hits give high values. The procedure, abridged:
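Compounds were applied to mec2-1 yeast cells. Their growth was then compared with that of vehicle-treated cultures to give growth inhibition.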

The nature of assay [3]: NCI Yeast Anticancer Drug Screen. Data for the sgs1 mgt1 strain (AID 161).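 Note: 0% = growth of cultures given vehicle only.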 Particulars: S. cerevisiae sgs1 mgt1 strain, hits give high values. The procedure, abridged: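 Yeast cells carrying a defined DNA-repair defect were exposed to test compounds. Growth inhibition was measured relative to vehicle-treated controls.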
The nature of assay [4]: NCI Yeast Anticancer Drug Screen. Data for the cln2 rad14 strain (AID 165).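 Note: 0% = growth equal to vehicle treated cultures.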 Particulars: S. cerevisiae cln2 rad14 strain, hits give high values. The procedure, abridged: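 Strain: cln2 rad14 yeast, altered in cell cycle control and DNA damage repair. Read-out: growth inhibition vs vehicle.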
Assay [5] can be described thus: NCI Yeast Anticancer Drug Screen. Data for the bub3 strain (AID 167). To be noted: S. cerevisiae bub3 mutant strain, hits give high values. The procedure, abridged:
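Mutant yeast screening strain plus compound; vehicle-treated cultures serve as the 0% inhibition reference.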

Assay [6] in a line: NCI Yeast Anticancer Drug Screen. Data for the mlh1 rad18 strain (AID 175). To be noted: S. cerevisiae mlh1 rad18 strain growth inhibition, hits give high values. The procedure, abridged:
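A repair-deficient yeast strain is exposed to test compound, and growth is scored relative to vehicle-treated controls.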

Setting [7] is: at 5.0 µM (retest, dose inferred, filed as 0.5).
Where [8] appears, read: at 50.0 µM (retest, dose inferred, filed as 5.0).

As for `CCC(N)C(O)C(C)C` (configuration not stated), the growth inhibition in assay [1] (setting [7]) is -1%; in assay [1] (setting [8]), 10%; in assay [1] (at 50.0 µM) it was 71.7% (active); in assay [2] (setting [7]), -1%; in assay [2] (setting [8]) it was 1%; in assay [2] (at 50.0 µM), 2.6%. In addition, the growth inhibition in assay [3] (setting [7]) was -3%; in assay [3] (setting [8]) it was 2%; in assay [3] (at 50.0 µM), 14.3%; in assay [4] (setting [7]), -2%; in assay [4] (setting [8]), -2%; in assay [4] (at 50.0 µM) it was -10.6%. The growth inhibition is 3% in assay [5] (setting [7]); 17% in assay [5] (setting [8]); 13.2% in assay [5] (at 50.0 µM); -1% in assay [6] (setting [7]); 3% in assay [6] (setting [8]); 10.6% in assay [6] (at 50.0 µM).
For the compound `CC(C)CCCCCCCCCCCCC(=O)NCC(=O)NC1C(O)C(O)C(Nc2ncnc3nc[nH]c23)OC1C(O)CO` (configuration not stated), the growth inhibition in assay [1] (setting [7]) was 25%; in assay [1] (setting [8]), 53%; in assay [1] (at 50.0 µM), 34.5%; in assay [2] (setting [7]), 26%; in assay [2] (setting [8]), 46%; in assay [2] (at 50.0 µM), 25.9%. The growth inhibition in assay [3] (setting [7]) was 7%; in assay [3] (setting [8]) it was 43%; in assay [3] (at 50.0 µM), 52.2%; in assay [4] (setting [7]), 5%; in assay [4] (setting [8]), -14%; in assay [4] (at 50.0 µM) it was 47.9%. Moreover, the growth inhibition in assay [5] (setting [7]) is 18%; in assay [5] (setting [8]), 63%; in assay [5] (at 50.0 µM), 52.4%; in assay [6] (setting [7]), 44%; in assay [6] (setting [8]), 63%; in assay [6] (at 50.0 µM) it was 53.9%.
In the case of `COc1ccc(C(=O)C2OC2c2ccccc2)cc1` (configuration not stated), the growth inhibition is -2% in assay [1] (setting [7]); 23% in assay [1] (setting [8]); 42.4% in assay [1] (at 50.0 µM); -6% in assay [2] (setting [7]); 9% in assay [2] (setting [8]); 15.4% in assay [2] (at 50.0 µM). Further, the growth inhibition in assay [3] (setting [7]) is -1%; in assay [3] (setting [8]) it was 20%; in assay [3] (at 50.0 µM) it was 30%; in assay [4] (setting [7]) it was -32%; in assay [4] (setting [8]), 3%; in assay [4] (at 50.0 µM), 20.1%. Moreover, the growth inhibition in assay [5] (setting [7]) is 3%; in assay [5] (setting [8]) it was 18%; in assay [5] (at 50.0 µM), 58.5%; in assay [6] (setting [7]) it was 7%; in assay [6] (setting [8]), 59%; in assay [6] (at 50.0 µM), 34.7%.
For `CCSC(=Nc1nc2ccc(NC(C)=O)cc2s1)SCC`, the growth inhibition is 5% in assay [1] (setting [7]); 96% (active) in assay [1] (setting [8]); 97.2% (active) in assay [1] (at 50.0 µM); -3% in assay [2] (setting [7]); 97% (active) in assay [2] (setting [8]); 98% (active) in assay [2] (at 50.0 µM). Besides, the growth inhibition is -1% in assay [3] (setting [7]); 97% (active) in assay [3] (setting [8]); 98.5% (active) in assay [3] (at 50.0 µM); -3% in assay [4] (setting [7]); 83% (active) in assay [4] (setting [8]); 96.5% (active) in assay [4] (at 50.0 µM). The growth inhibition in assay [5] (setting [7]) is -2%; in assay [5] (setting [8]), 94% (active); in assay [5] (at 50.0 µM), 96% (active); in assay [6] (setting [7]), -2%; in assay [6] (setting [8]) it was 96% (active); in assay [6] (at 50.0 µM), 97.5% (active).
Turning to `CCCN(CCC)Cc1cc2c(cc1O)CC[C@@H]1[C@@H]2CC[C@]2(C)C(=O)CC[C@@H]12`, the growth inhibition in assay [1] (setting [7]) is 98% (active); in assay [1] (setting [8]) it was 87% (active); in assay [1] (at 50.0 µM), 84% (active); in assay [2] (setting [7]), 100% (active); in assay [2] (setting [8]) it was 89% (active); in assay [2] (at 50.0 µM), 51.8%. Besides, the growth inhibition in assay [3] (setting [7]) was 100% (active); in assay [3] (setting [8]), 62%; in assay [3] (at 50.0 µM), 80.1% (active); in assay [4] (setting [7]), 52%; in assay [4] (setting [8]) it was 20%; in assay [4] (at 50.0 µM), 60.9%. Also, the growth inhibition in assay [5] (setting [7]) is 99% (active); in assay [5] (setting [8]), 89% (active); in assay [5] (at 50.0 µM) it was 37.5%; in assay [6] (setting [7]), 99% (active); in assay [6] (setting [8]) it was 94% (active); in assay [6] (at 50.0 µM) it was 65.2%.
As for `CCOC(=O)Nc1cc2c(c(N)n1)N=C(c1ccccc1)CN2`, the growth inhibition in assay [1] (setting [7]) is 6%; in assay [1] (setting [8]), 34%; in assay [1] (at 50.0 µM), 36.3%; in assay [2] (setting [7]), -25%; in assay [2] (setting [8]), 35%; in assay [2] (at 50.0 µM), -3.7%. Moreover, the growth inhibition in assay [3] (setting [7]) is -13%; in assay [3] (setting [8]), 89% (active); in assay [3] (at 50.0 µM), 37.2%; in assay [4] (setting [7]) it was 11%; in assay [4] (setting [8]), 33%; in assay [4] (at 50.0 µM), 17.9%. The growth inhibition was 22% in assay [5] (setting [7]); 80% (active) in assay [5] (setting [8]); 47.1% in assay [5] (at 50.0 µM); 10% in assay [6] (setting [7]); 52% in assay [6] (setting [8]); 18.1% in assay [6] (at 50.0 µM).
Consider `O=C1C2Nc3ccccc3SC2C(=O)N1c1ccccc1C(F)(F)F` (configuration not stated), for which the growth inhibition in assay [1] (setting [7]) is 3%; in assay [1] (setting [8]), 35%; in assay [1] (at 50.0 µM), 73.8% (active); in assay [2] (setting [7]), 3%; in assay [2] (setting [8]), 11%; in assay [2] (at 50.0 µM) it was 12.5%. The growth inhibition was 16% in assay [3] (setting [7]); 24% in assay [3] (setting [8]); 47.4% in assay [3] (at 50.0 µM); 2% in assay [4] (setting [7]); 11% in assay [4] (setting [8]); 46.5% in assay [4] (at 50.0 µM). Further, the growth inhibition in assay [5] (setting [7]) is -1%; in assay [5] (setting [8]) it was 29%; in assay [5] (at 50.0 µM) it was 13.7%; in assay [6] (setting [7]), 7%; in assay [6] (setting [8]), 44%; in assay [6] (at 50.0 µM), 73.2% (active).
For the compound `COc1cc2c[n+](C)c3c4ccccc4ccc3c2cc1OC` (tested in a mixture with another compound), the growth inhibition was 27% in assay [1] (setting [7]); 87% (active) in assay [1] (setting [8]); 38% in assay [1] (at 50.0 µM); 24% in assay [2] (setting [7]); 54% in assay [2] (setting [8]); 8.85% in assay [2] (at 50.0 µM). Besides, the growth inhibition was 24% in assay [3] (setting [7]); 90% (active) in assay [3] (setting [8]); 7.1% in assay [3] (at 50.0 µM); 21% in assay [4] (setting [7]); 69% in assay [4] (setting [8]); 9.7% in assay [4] (at 50.0 µM). Further, the growth inhibition in assay [5] (setting [7]) is 27%; in assay [5] (setting [8]), 81% (active); in assay [5] (at 50.0 µM), 17.9%; in assay [6] (setting [7]), 35%; in assay [6] (setting [8]) it was 77% (active); in assay [6] (at 50.0 µM), -18.6%.
Regarding `O=c1[nH]c(C(F)(F)F)c(F)c(=O)[nH]1`, the growth inhibition in assay [1] (setting [7]) is 0%; in assay [1] (setting [8]), -2%; in assay [1] (at 50.0 µM) it was 69.3%; in assay [2] (setting [7]), 3%; in assay [2] (setting [8]) it was 1%; in assay [2] (at 50.0 µM) it was 93.5% (active). Further, the growth inhibition in assay [3] (setting [7]) is 2%; in assay [3] (setting [8]) it was 27%; in assay [3] (at 50.0 µM), 86.7% (active); in assay [4] (setting [7]) it was 3%; in assay [4] (setting [8]), 5%; in assay [4] (at 50.0 µM), 94.1% (active). Besides, the growth inhibition in assay [5] (setting [7]) is -2%; in assay [5] (setting [8]) it was -5%; in assay [5] (at 50.0 µM), 63.1%; in assay [6] (setting [7]), -2%; in assay [6] (setting [8]) it was -3%; in assay [6] (at 50.0 µM) it was 95% (active).
